Test results taken from PubChem BioAssay (Tox21).
Where “and” joins values, the source holds several entries; their conditions need not be identical. Equal entries are not always repeated. Results filed as inconclusive are left out. Some compounds were tested as several samples or in several runs, with calls that do not always agree. Calls of active or inactive are those of the source. Unless noted, the call rests on the fitted dose curve; in most records, active means well fitted curve in the direction sought with a large enough effect in the repeat runs; inconclusive means weak or mixed curves; inactive means no such curve, though single readings can be large; an effect the other way counts as inactive or inconclusive.

What was measured:
[1] = qHTS assay to identify small molecule antagonists of the glucocorticoid receptor (GR) signaling pathway - cell viability counter screen (AID 720693); further: nearly all actives have a fitted effect of over 55% in size
[2] = qHTS assay for identifying genotoxic compounds that show differential cytotoxicity against isogenic chicken DT40 cell lines with known DNA damage response pathways - wild type cell line (AID 743012); further: nearly all actives have a fitted effect of over 60% in size; further: potency means the concentration at half of the fitted maximal effect
Summary of the method: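 Quantitative HTS on parental DT40 cells: 40 h compound treatment at 37 C/5% CO2, with viability then determined by CellTiter-Glo luminescence. Values serve as the DNA repair-proficient reference for differential cytotoxicity.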

[3] = qHTS assay for identifying genotoxic compounds that show differential cytotoxicity against isogenic chicken DT40 cell lines with known DNA damage response pathways - Rev3 mutant cell line (AID 743014); further: nearly all actives have a fitted effect of over 55% in size; further: potency means the concentration at half of the fitted maximal effect
[4] = qHTS assay for identifying genotoxic compounds that show differential cytotoxicity against isogenic chicken DT40 cell lines with known DNA damage response pathways - Rad54/Ku70 mutant cell line (AID 743015); further: nearly all actives have a fitted effect of over 60% in size; further: potency means the concentration at half of the fitted maximal effect
[5] = qHTS assay to identify small molecule antagonists of the androgen receptor (AR) signaling pathway - cell viability counter screen (AID 743033; further: nearly all actives have a fitted effect of over 45% in size)
[6] = target: Androgen receptor (Homo sapiens) (UniProt P10275); test: qHTS assay to identify small molecule antagonists of the androgen receptor (AR) signaling pathway (AID 743035; active means well fitted inhibition curve with a large enough effect in the signal ratio in the repeat runs, not every such curve was filed as active; the % refers to the signal ratio)
Sequence of Androgen receptor (Homo sapiens) (P10275 whole entry, looked up): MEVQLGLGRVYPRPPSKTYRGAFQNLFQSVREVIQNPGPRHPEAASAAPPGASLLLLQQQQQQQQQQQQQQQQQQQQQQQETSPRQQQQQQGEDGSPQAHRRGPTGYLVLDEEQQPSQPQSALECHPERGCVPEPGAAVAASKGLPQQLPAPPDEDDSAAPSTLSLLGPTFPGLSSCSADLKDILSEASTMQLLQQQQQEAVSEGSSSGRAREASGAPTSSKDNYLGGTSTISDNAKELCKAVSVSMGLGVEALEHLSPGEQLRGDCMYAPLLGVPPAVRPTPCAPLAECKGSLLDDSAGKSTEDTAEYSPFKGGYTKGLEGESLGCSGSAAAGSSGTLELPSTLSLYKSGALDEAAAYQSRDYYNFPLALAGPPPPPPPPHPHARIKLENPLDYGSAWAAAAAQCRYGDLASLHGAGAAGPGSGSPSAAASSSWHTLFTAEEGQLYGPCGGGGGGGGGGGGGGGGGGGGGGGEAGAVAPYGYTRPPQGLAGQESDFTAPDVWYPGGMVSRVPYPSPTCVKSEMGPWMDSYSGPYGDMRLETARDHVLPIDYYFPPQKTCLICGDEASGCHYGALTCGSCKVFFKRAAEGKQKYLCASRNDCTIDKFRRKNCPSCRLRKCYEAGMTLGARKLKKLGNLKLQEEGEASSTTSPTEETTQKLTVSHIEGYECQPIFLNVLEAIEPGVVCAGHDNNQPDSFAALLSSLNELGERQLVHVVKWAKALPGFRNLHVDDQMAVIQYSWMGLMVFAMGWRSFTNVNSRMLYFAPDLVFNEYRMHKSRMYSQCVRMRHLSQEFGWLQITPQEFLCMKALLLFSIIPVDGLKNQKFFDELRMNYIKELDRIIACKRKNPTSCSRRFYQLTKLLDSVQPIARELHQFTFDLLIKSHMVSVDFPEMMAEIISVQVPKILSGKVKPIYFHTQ
Summary of the method: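 Cell line: GeneBLAzer AR-UAS-bla GripTite (HEK293). Stimulus: R1881 added after compound. Exposure: 16 h, 37C, 5% CO2. Readout: LiveBLAzer B/G FRET fluorescence after 2 h at room temperature.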

[7] = target: Androgen receptor (Homo sapiens) (UniProt P10275); test: qHTS assay to identify small molecule agonists of the androgen receptor (AR) signaling pathway (AID 743036; active means well fitted activation curve with a large enough effect in the signal ratio in the repeat runs, with a control signal flat, not every such curve was filed as active; the % refers to the signal ratio)
Summary of the method: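 Fluorescence from a beta-lactamase FRET substrate served as read-out in AR-UAS-bla GripTite HEK293 cells. Cells were treated with DMSO-dissolved compounds for 16 h at 37C, then with LiveBLAzer B/G substrate for 2 h at room temperature.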

[8] = target: Androgen receptor (Homo sapiens) (UniProt P10275); test: qHTS assay to identify small molecule agonists of the androgen receptor (AR) signaling pathway using the MDA cell line (AID 743040; further: nearly all actives have a fitted effect of over 20% in size)
Summary of the method: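 Human breast carcinoma MDA-kb2 reporter cells (MMTV-luc, AR/GR elements) were treated for 16 h at 37C in 0% CO2 following a 5 h settling period. Signal was quantified by ONE-Glo luminescence.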

[9] = qHTS assay to identify small molecule antagonists of the androgen receptor (AR) signaling pathway using the MDA cell line - cell viability counter screen (AID 743041; further: nearly all actives have a fitted effect of over 45% in size)
Summary of the method: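 Same-well cytotoxicity was assessed by CellTiter-Fluor in MDA-kb2 AR-luc cells after 16 h of compound treatment under R1881 agonism.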

[10] = target: Androgen receptor (Homo sapiens) (UniProt P10275); test: qHTS assay to identify small molecule antagonists of the androgen receptor (AR) signaling pathway using the MDA cell line (AID 743042; further: nearly all actives have a fitted effect of over 55% in size; further: potency means the concentration at half of the fitted maximal effect)
Summary of the method: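 MDA-kb2 breast carcinoma cells carrying MMTV-luciferase (AR/GR responsive) were co-treated with compounds and the agonist R1881 for 16 h at 37C. Inhibition read as ONE-Glo luminescence; CellTiter-Fluor fluorescence measured in parallel for cytotoxicity.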

[11] = qHTS assay to identify small molecule antagonists of the thyroid receptor (TR) signaling pathway - cell viability counter screen (AID 743064); further: nearly all actives have a fitted effect of over 50% in size; further: potency means the concentration at half of the fitted maximal effect
Summary of the method: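 Fluorescence from CellTiter-Fluor, added after 23.5 h exposure at 37 °C, reported viability of GH3.TRE-Luc cells co-treated with compound and 1 nM T3. Measured in the same wells as the luciferase TR readout.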

[12] = test system: thyroid hormone receptor (rat, GH3 cells); test: qHTS assay to identify small molecule agonists of the thyroid receptor (TR) signaling pathway (AID 743066; calls by dose curve)
[13] = qHTS assay to identify small molecule antagonists of the estrogen receptor alpha (ER-alpha) signaling pathway - cell viability counter screen (AID 743074; calls by dose curve;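 further: HEK293 cells carrying ER-alpha-UAS-bla reporter stimulated with 17beta-estradiol; nearly all actives have a fitted effect of over 45% in size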)
Aromatase (Homo sapiens) = Aromatase (Homo sapiens) (UniProt P11511); test: qHTS assay to identify aromatase inhibitors (AID 743083); further: series mostly up to about 70 µM; nearly all actives have a fitted effect of over 55% in size
Sequence of Aromatase (Homo sapiens) (P11511 whole entry, looked up): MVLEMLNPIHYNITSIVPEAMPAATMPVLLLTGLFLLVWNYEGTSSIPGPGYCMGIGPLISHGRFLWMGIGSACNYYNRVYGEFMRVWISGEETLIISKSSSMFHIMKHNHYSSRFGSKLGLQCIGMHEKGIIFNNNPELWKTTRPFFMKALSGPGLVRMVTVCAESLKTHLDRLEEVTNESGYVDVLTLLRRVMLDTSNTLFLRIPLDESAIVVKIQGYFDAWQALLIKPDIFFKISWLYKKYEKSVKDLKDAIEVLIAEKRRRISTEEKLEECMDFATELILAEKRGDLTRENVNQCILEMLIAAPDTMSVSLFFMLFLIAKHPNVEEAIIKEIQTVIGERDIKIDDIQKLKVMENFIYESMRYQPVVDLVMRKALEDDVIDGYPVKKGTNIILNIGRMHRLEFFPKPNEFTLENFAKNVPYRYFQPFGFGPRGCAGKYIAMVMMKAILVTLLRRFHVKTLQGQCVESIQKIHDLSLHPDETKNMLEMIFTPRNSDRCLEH

[14] = qHTS assay to identify small molecule antagonists of the estrogen receptor alpha (ER-alpha) signaling pathway using the BG1 cell line - cell viability counter screen (AID 743081);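 further: compound given together with 17beta-estradiol as the ER stimulus; series mostly up to about 70 µM; nearly all actives have a fitted effect of over 45% in size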
[15] = qHTS assay to identify small molecule antagonists of the thyroid receptor (TR) signaling pathway (AID 743065)
Summary of the method: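 GH3.TRE-Luc rat pituitary cells (two TREs driving luciferase) were dosed with compound, then stimulated with 1 nM T3 (final) for 23.5 h at 37 C. ONE-Glo luminescence was the read-out, with CellTiter-Fluor fluorescence as the cytotoxicity counter-screen.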

[16] = target: Estrogen receptor (Homo sapiens) (UniProt P03372); test: qHTS assay to identify small molecule antagonists of the estrogen receptor alpha (ER-alpha) signaling pathway (AID 743069; active means well fitted curve in the direction sought with a large enough effect in the signal ratio in the repeat runs, not every such curve was filed as active; the % refers to the signal ratio)
Sequence of Estrogen receptor (Homo sapiens) (P03372 whole entry, looked up): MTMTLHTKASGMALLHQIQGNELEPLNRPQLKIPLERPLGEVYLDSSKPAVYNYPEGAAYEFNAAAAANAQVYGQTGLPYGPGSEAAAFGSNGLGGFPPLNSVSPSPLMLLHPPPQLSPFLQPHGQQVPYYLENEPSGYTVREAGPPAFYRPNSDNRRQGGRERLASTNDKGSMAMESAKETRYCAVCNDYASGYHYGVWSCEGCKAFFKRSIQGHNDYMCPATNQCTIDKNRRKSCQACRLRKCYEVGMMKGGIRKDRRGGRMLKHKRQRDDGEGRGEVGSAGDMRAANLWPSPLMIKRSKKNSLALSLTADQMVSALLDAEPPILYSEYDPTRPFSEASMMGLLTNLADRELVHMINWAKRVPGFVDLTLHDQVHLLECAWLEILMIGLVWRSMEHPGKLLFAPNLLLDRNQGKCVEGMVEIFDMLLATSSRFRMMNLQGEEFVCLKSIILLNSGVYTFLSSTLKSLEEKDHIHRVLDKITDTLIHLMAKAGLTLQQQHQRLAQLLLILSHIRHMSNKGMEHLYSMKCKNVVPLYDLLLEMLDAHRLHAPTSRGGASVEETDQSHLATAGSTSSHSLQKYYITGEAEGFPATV
Summary of the method: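 Reporter cells (ER-alpha-bla, HEK293 background) are conditioned overnight in stripped-serum medium (2% charcoal-stripped FBS). Compound and 17beta-estradiol exposure runs 18 hr at 37C, 5% CO2.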

[17] = target: Estrogen receptor (Homo sapiens) (UniProt P03372); test: qHTS assay to identify small molecule agonists of the estrogen receptor alpha (ER-alpha) signaling pathway (AID 743075; calls by dose curve;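 further: HEK293 GripTite cells with ER-alpha and UAS-driven beta-lactamase reporter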)
[18] = target: Estrogen receptor (Homo sapiens) (UniProt P03372); test: qHTS assay to identify small molecule agonists of the estrogen receptor alpha (ER-alpha) signaling pathway using the BG1 cell line (AID 743079); further: nearly all actives have a fitted effect of over 20% in size; further: potency means the concentration at half of the fitted maximal effect
[19] = qHTS assay to identify small molecule antagonists of the estrogen receptor alpha (ER-alpha) signaling pathway using the BG1 cell line (AID 743080; calls by dose curve;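 further: BG1 cells stimulated with 17beta-estradiol alongside compound; series mostly up to about 70 µM; nearly all actives have a fitted effect of over 25% in size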)
Summary of the method: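 After 5 days in phenol-red-free 10% charcoal-stripped FBS medium, BG1-Luc-4E2 cells were seeded, left 24 h at 37 C, co-treated with compounds and 17beta-estradiol for 21.5 h, then assayed for viability and luciferase.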

Measured: Potency

NCCNc1cccc2ccccc12
active: [11] 27.3 µM and 29.9 µM
inactive and 54.4 µM (active): [3] | [10]
inactive: [1] | [2] | [4] | [5] | [6] | [7] | [8] | [9] | [12] | [13] | Aromatase (Homo sapiens)

COc1ccc(O)cc1
inactive: [1] | [2] | [3] | [4] | [5] | [6] | [7] | [8] | [9] | [10] | [11] | [12] | [13] | [14] | Aromatase (Homo sapiens)

c1ccc2[nH]c(-c3cscn3)nc2c1
inactive and 54.5 µM (active): [3]
inactive and 48.6 µM (active): [4]
inactive: [1] | [5] | [6] | [7] | [8] | [9] | [10] | [11] | [15] | [12] | [16] | [13] | [17] | [14] | Aromatase (Homo sapiens)
active: [18] 16.8 µM and 24.5 µM and 9.69 µM
inactive and 69 µM (active): [2]

CC1(C)O[C@@H]2[C@@H](CO[C@@]3(COS(N)(=O)=O)OC(C)(C)O[C@@H]23)O1
inactive: [1] | [2] | [3] | [4] | [5] | [9] | [11] | [15] | [12] | [16] | [13] | [17] | [18] | [19] | [14] | Aromatase (Homo sapiens)

O=C1OC(c2ccc(O)cc2)(c2ccc(O)cc2)c2ccccc21
inactive: [1] | [5] | [7] | [8] | [9] | [10] | [13] | [14] | Aromatase (Homo sapiens)
active: [2] 38.3 µM | [3] 17.1 µM | [4] 27.1 µM

COC(=O)c1ccc(O)cc1
inactive: [1] | [2] | [3] | [4] | [5] | [9] | [11] | [15] | [12] | [16] | [13] | [17] | [18] | [19] | [14] | Aromatase (Homo sapiens)

CC1=NN(c2ccccc2)C(=O)C1
inactive: [1] | [2] | [3] | [4] | [5] | [9] | [11] | [15] | [12] | [16] | [13] | [17] | [18] | [19] | [14] | Aromatase (Homo sapiens)

COc1cc(C=O)ccc1O
inactive: [1] | [2] | [3] | [4] | [5] | [7] | [8] | [9] | [10] | [11] | [15] | [12] | [13] | [17] | [18] | [19] | [14] | Aromatase (Homo sapiens)

CN(C)Cc1cc(CN(C)C)c(O)c(CN(C)C)c1
inactive: [1] | [2] | [3] | [4] | [5] | [6] | [7] | [8] | [9] | [10] | [11] | [15] | [12] | [16] | [13] | [17] | [18] | [19] | [14] | Aromatase (Homo sapiens)

NC(=O)OCC(COC(N)=O)c1ccccc1
inactive: [1] | [2] | [3] | [4] | [5] | [6] | [7] | [8] | [9] | [10] | [11] | [12] | [16] | [13] | [17] | [18] | [19] | [14] | Aromatase (Homo sapiens)

Cc1cccc(C)c1O
inactive: [1] | [2] | [3] | [4] | [5] | [6] | [7] | [8] | [9] | [10] | [11] | [15] | [12] | [16] | [13] | [17] | [18] | [19] | [14] | Aromatase (Homo sapiens)

Cc1cccc(Nc2cc(Cl)nc(SCC(=O)O)n2)c1C
inactive: [1] | [2] | [3] | [4] | [5] | [6] | [8] | [9] | [10] | [11] | [12] | [16] | [13] | [17] | [18] | [19] | [14] | Aromatase (Homo sapiens)

COC(=O)C1CCC(C(=O)OC)CC1 (centres undefined)
inactive: [1] | [2] | [3] | [4] | [5] | [9] | [11] | [15] | [12] | [16] | [13] | [17] | [18] | [19] | [14] | Aromatase (Homo sapiens)
